# IDE act – human IDE activators in live cells, primary screen, fluorescence polarization, HEK cells, FAbeta-B substrate; activation, % at 5.96 µM; hit rate 0.073% among 340,000; FAbeta-B cleavage; 0% vehicle, 100% cell-free pure enzyme wells; Insulin-degrading enzyme (Homo sapiens), P14735;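 active means activation above the mean of all tested compounds plus 3 SD, set per screening campaign, cut at about 17% in these data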
# LANA-H2B inh – blockers of LANA interaction with H2A/H2B – biochemical, FP readout, HTS, primary screen. Protein LANA1 (Human herpesvirus 8 type P (isolate GK18)), Q9QR71. hit rate 0.6% among 320,000. cell-free LANA-H2A/H2B peptide, fluorescence polarization. inhibition, % (test concentration not listed); in the data active means inhibition mostly above about 10%, no sharp cut-off; inactive means mostly below about 6.7%
# Target sequence (Q9QR71 whole entry, looked up): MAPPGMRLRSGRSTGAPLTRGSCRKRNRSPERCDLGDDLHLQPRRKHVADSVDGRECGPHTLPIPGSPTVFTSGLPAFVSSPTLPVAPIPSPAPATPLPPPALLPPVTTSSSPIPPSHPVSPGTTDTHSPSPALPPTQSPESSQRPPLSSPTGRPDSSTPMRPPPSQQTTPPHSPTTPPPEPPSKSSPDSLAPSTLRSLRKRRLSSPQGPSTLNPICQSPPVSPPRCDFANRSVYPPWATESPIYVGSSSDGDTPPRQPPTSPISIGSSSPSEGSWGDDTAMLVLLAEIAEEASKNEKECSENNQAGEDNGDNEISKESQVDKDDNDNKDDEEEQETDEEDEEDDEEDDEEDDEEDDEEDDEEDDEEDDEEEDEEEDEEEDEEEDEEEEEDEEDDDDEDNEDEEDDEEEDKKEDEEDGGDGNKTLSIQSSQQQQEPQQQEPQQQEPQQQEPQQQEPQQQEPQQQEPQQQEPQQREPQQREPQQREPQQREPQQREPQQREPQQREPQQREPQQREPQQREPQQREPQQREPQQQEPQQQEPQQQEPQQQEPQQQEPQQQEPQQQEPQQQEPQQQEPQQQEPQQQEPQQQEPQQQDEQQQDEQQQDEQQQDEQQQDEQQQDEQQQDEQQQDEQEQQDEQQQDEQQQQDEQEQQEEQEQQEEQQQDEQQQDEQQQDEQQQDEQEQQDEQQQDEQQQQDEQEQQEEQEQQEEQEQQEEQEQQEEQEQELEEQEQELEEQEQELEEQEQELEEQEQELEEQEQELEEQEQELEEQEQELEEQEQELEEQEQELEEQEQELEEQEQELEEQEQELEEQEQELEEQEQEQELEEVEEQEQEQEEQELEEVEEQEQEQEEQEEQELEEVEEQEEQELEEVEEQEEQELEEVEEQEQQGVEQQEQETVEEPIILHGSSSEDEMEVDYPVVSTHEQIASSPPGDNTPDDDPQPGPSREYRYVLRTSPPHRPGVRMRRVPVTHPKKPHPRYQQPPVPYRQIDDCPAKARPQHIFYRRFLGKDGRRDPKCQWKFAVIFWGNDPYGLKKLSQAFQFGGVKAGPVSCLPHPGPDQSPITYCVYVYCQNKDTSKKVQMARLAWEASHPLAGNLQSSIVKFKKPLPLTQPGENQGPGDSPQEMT
# IDE inh – human IDE inhibitors in live cells, primary screen, fluorescence polarization, HEK cells, FAbetaB substrate; Insulin-degrading enzyme (Homo sapiens), P14735; FAbetaB cleavage; inhibition, % at 5.59 µM; hit rate 0.41% among 320,000;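 active means percent inhibition above the average of all tested compounds plus 3 SD, set per screening campaign, cut at about 16% in these data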;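 further: IDE supplied by intact live HEK cells; FP after avidin binding of uncleaved biotin substrate so inhibition keeps polarization high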
# Mot1-301 SUMO – yeast Mot1-301 growth rescue at high temperature, primary screen, SUMOylation pathway inhibitor project, S. cerevisiae, ATP luminescence, 38.5C; S. cerevisiae Mot1-301 growth rescue; percent above DMSO median, 100 means doubled; growth rescue, % at 18.8 µM; hit rate 1% among 320,000; AID 2716, 2010;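 active means every valid replicate shows activation above 250% relative to neutral control wells; inactive means the rest, any valid replicate at or below 250%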
# HDAC3 inhib – HDAC3 deacetylase inhibitors, primary screen, biochemical, fluorescence, cell-free homogeneous; recombinant HDAC3, fluorogenic peptide/trypsin coupled; Histone deacetylase 3 (Homo sapiens), O15379; inhibition, % at 8.3 µM; hit rate 0.15% among 320,000; in the data active means inhibition above about 26%, passing the limit was not always enough
# Numbers stand for hits; – = inactive; · = no result given; + = active, no number; ! = not active in a repeat. A selection: hits, their analogues and other compounds. The true share with any hit is near 2.1%.
SMILES,IDE act,LANA-H2B inh,IDE inh,Mot1-301 SUMO,HDAC3 inhib
Cc1ccc(NS(=O)(=O)c2ccc3c(c2)n(C)c(=O)n3C)c(C)c1,–,–,–,355.2,–
CC1CC(=O)c2c(cc3c(-c4c(O)cc(O)c5c(O)c6c(cc45)OC(C)CC6=O)c(O)cc(O)c3c2O)O1 (stereo not given),25.3,–,–,–,–
COc1ccc(C2=CC(c3cc(OC)c(OC)c(OC)c3)NC(=S)N2)cc1 (stereo not given),–,19.9,–,–,–
CCSc1nc(-c2ccccc2)cc(=O)[nH]1,–,–,–,–,–
C=CCn1c(SCC(=O)c2c(N)n(C)c(=O)n(C)c2=O)nc2sc(C)c(C)c2c1=O,–,111,–,–,–
CCOc1ccccc1Nc1nnc(SCC(=O)Nc2cccc(S(=O)(=O)NC3=NCCCCC3)c2)s1,–,–,–,677,–
CCOC(=O)c1c(C)[nH]c(C(=O)OCC(=O)NC2(C#N)CCCCC2)c1C,–,–,–,–,–
Cc1cc(SCC(=O)c2ccccc2)nc(=O)[nH]1,–,–,–,–,45.1
CCN(CC)S(=O)(=O)c1ccc(O)c(C(=O)OCC(=O)N2CCCC2)c1,–,–,–,–,–
O=C(c1cccs1)N1CCCC(c2nc3c(nnn3Cc3ccccc3Cl)c(=O)[nH]2)C1 (stereo not given),–,–,–,–,–
O=S(=O)(O)c1cccc2c(N=Nc3ccc(O)c4ncccc34)cccc12,36,–,–,–,–
CC[C@H](C)Cc1cn([C@@H](CCCN=C(NC(=O)OC(C)(C)C)NC(=O)OC(C)(C)C)C(=O)NCCCCCCCCCCC(=O)N2CCN(C(=O)OC(C)(C)C)CC2)nn1,–,–,–,–,28
Cc1ccc(C)c(S(=O)(=O)N2CCN(C(=O)CCCc3c[nH]c4ccccc34)CC2)c1,–,–,–,–,–
Cc1ccc([C@@H]2CC=C(C(=O)O)[C@H](c3cccc(F)c3)N2S(=O)(=O)c2ccccc2C)cc1,–,–,–,280,–
O=C(Nc1ccc(Cl)cc1Cl)c1ccc2c(c1)OCCO2,–,–,–,–,–
Cc1cccc(NS(=O)(=O)c2ccc(C(=O)NCC(c3ccccc3)N(C)C)cc2)c1C (stereo not given),–,–,·,–,–
Cc1nn(C)cc1S(=O)(=O)NCc1ccc2c(c1)OCO2,–,–,–,–,–
CC(=O)[C@@]1(O)CC[C@H]2[C@@H]3C[C@H](C)C4=CC(=O)C=C[C@]4(C)[C@@]3(F)[C@@H](O)C[C@@]21C,–,18!,–,–,–
COc1ccc(C(=O)N2CCOC2CNC(=O)C(=O)NCc2ccc(Cl)cc2)cc1 (stereo not given),–,–,–,–,–
Cc1ccccc1NC(=O)c1cccc(N2C(=O)C3C4CCC(C4)C3C2=O)c1 (stereo not given),–,–,–,–,–
COc1ccc(Br)cc1C1CC(=O)N2CN(Cc3ccccc3)CSC2=C1C#N (stereo not given),–,–,–,–,32
Cc1ccc2nc(-c3ccc(SCC(=O)O)nc3)[nH]c2c1,–,–,–,–,–
CCOc1ccc(CCNC(=O)COC(=O)c2ccc(C)c([N+](=O)[O-])c2)cc1OCC,–,–,–,–,–
O=C(/C=C/c1ccccc1)Nc1ncn[nH]1,–,14,–,–,–
COc1ccc(OCC(=O)Nc2c(C)ccc3nsnc23)cc1,–,–,–,–,–
SMILES,IDE act,LANA-H2B inh,IDE inh,Mot1-301 SUMO,HDAC3 inhib
CC(OC(=O)c1ccc(S(=O)(=O)N(C)C)cc1)C(=O)Nc1ccc(Cl)cn1 (stereo not given),–,12.1,–,–,–
CCn1cc(C(=O)N2CCCC2)c(=O)c2cc(S(=O)(=O)N3CC(C)CC(C)C3)ccc21 (stereo not given),–,–,–,303,–
O=C(NCc1ccc(F)cc1)c1cccs1,–,–,–,318.1,–
Cc1cc2cc(CNC(=O)c3cccs3)ccc2n1C,–,78.2,–,–,–
COc1ccc2[nH]c3c(NCCN4CCCCC4)ncnc3c2c1,–,–,–,–,–
Cc1nc(Sc2ccccc2)c(C#N)cc1-c1ccccc1,–,129.8,–,–,–
COc1ccc(Cl)cc1NC(=O)CN(C)C(=O)Cc1ccsc1,–,–,–,–,–
CCOc1ccccc1OCCOc1ccc(F)cc1,–,26,–,–,–
CN(C)S(=O)(=O)c1ccc(C(=O)NCc2nc3ccccc3s2)cc1,–,15,–,–,–
O=C(CC12CC3CC(CC(Br)(C3)C1)C2)NC1CCCC1,–,12,–,–,–
O=C(c1ccco1)N1CCN(C(=O)c2ccc(CS(=O)c3ccc(F)cc3)o2)CC1 (stereo not given),–,–,–,–,–
N#CC1=C(N)Oc2cc(O)c(Cl)cc2C1c1cccnc1 (stereo not given),–,–,·,–,–
O=C(Cn1cnc2c(OCc3ccccc3)ncnc21)N[C@H](CO)Cc1cc2ccccc2[nH]1,–,–,–,–,–
Cn1nc(C(=O)Nc2cc(Cl)ccc2N2CCCC2)c2ccccc2c1=O,–,48,–,–,–
N#C/C(=C\c1ccc(O)c(O)c1)C(=O)NCCc1ccccc1,–,–,–,274,–
O=C(CN1C(=O)NC2(CCCCC2)C1=O)Nc1ccc2c(c1)OCCCO2,–,–,–,–,–
O=C(Nc1ccccc1)N1CCN(c2nc(-c3ccccc3)ns2)CC1,–,–,–,–,–
COc1ccccc1N(O)C1CC(=O)N(c2ccc(Br)cc2)C1=O (stereo not given),–,–,–,–,–
COc1cc(/C=C/C(=O)N2CCOCC2)ccc1OCc1ccccc1,–,–,–,–,–
Nn1c(SCc2ccccc2F)nnc1-c1ccccn1,·,–,–,–,–
N#CC1=C2SCN(c3ccccc3)CN2C(=O)CC1c1c(Cl)cccc1Cl (stereo not given),–,–,–,–,61
CC1(C)CC(=O)c2cnc(NC3CC3)nc2C1,–,18,–,–,–
Cc1ccc(O)c(C2=NNC(O)(C(F)(F)F)C2)c1 (stereo not given),–,–,–,340.4,–
CN(C)S(=O)(=O)c1ccc(C(=O)NCCc2ccco2)cc1,–,–,–,–,–
O=C(CNc1ccc(Cl)c(C(F)(F)F)c1)N1CCN(S(=O)(=O)c2ccccc2)CC1,–,·,·,·,·
SMILES,IDE act,LANA-H2B inh,IDE inh,Mot1-301 SUMO,HDAC3 inhib
COCCNC(=O)CN(Cc1ccc2c(c1)OCO2)C(=O)CCC(=O)Nc1nccs1,–,18.1,–,–,–
O=C(CN1CCN(c2cccc(Cl)c2)CC1)NC1CCCc2ccccc21 (stereo not given),–,20,–,–,–
Nc1c(N(CCO)C(=O)C2CCCC2)c(=O)[nH]c(=O)n1Cc1ccccc1,–,–,–,–,–
CSc1nc(N)nc2c1ncn2CC(=O)N1CCN(Cc2c(C)cc(C)cc2C)CC1,–,–,–,–,–
COc1ccc(NS(=O)(=O)c2ccc(NC(=O)C3CCCO3)cc2)cc1 (stereo not given),–,–,–,–,–
Cc1onc(-c2ccccc2)c1C(=O)n1nnc2ccccc21,–,–,–,–,–

# Source: PubChem BioAssay
